The list is not random: actives were taken first. Their share in the collection is about 11%.
HPGD block: blocks human HPGD enzyme activity; purified HPGD, NADH fluorescence kinetic, PGE2 substrate; Potency, µM, without a hit: at the highest dose activity change, negative = inhibition, most hits filed as inhibitors; 150,000 tested, 4.3% active; also: potency is read from the fitted curve at half-maximal effect; % is scaled to controls: 0 for no effect and ±100 for the full control effect
Target sequence (P15428 whole entry, looked up): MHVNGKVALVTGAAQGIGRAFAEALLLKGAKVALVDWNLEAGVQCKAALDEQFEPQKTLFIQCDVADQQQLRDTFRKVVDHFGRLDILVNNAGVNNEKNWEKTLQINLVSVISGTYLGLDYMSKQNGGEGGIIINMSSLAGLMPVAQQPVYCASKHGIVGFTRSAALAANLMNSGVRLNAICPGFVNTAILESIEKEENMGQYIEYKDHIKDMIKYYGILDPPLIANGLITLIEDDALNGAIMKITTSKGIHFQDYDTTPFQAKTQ
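NADH formation kinetics: reaction with 30 uM PGE2 and 1 mM NAD+ (final), 20 nM enzyme, Tris-HCl pH 8 with Tween 20, after 15 min compound preincubation at room temperature. Fluorescence change, last versus first of five reads.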
RGS12 GoLoco inh: inhibitors of human Gai1-RGS12 GoLoco interaction (red fluorophore). P63096. Gai1:RGS12 GoLoco peptide FP, rhodamine, 10 min. Potency, µM (highest dose often 61.6 µM), without a hit: at the top dose activity, negative = inhibition, most hits filed as inhibitors. 230,000 tested, 0.44% active. AID 880; active = well fitted inhibition curve with a large enough effect, not every such curve was filed as active; inactive = no such curve, though single readings can be large or run the other way; also: potency is read from the fitted curve at half-maximal effect; % is scaled to controls: 0 for no effect and ±100 for the full control effect; nearly all actives have a fitted effect of over 30% in size
Target sequence (P63096 whole entry, looked up): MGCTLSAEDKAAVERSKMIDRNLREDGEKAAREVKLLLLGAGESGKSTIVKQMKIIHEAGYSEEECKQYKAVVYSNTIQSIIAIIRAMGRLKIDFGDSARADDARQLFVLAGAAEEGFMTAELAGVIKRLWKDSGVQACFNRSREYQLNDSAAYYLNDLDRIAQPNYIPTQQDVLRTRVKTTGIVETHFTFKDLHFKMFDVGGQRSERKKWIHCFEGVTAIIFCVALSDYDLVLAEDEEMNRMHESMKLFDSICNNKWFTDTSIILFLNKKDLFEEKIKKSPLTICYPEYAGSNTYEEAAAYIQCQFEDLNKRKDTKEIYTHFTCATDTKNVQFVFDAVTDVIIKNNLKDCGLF
HTT aggregate: reduces HttQ103-GFP aggregates in PC12 cells. PC12 HttQ103-GFP aggregates, Acumen cytometry, 40 h. Potency, µM (titrated, usually from 46.1 µM), without a hit: at the highest dose activity change, negative = inhibition, hits mostly inhibitors. 220,000 tested, 1.1% active; active = well fitted curve in the direction sought with a large enough effect; inconclusive = small, poorly fitted or top-dose-only effect, or another doubt; inactive = no such curve, though single readings can be large; an effect the other way counts as inactive or inconclusive; also: potency is read from the fitted curve at half-maximal effect; % is scaled to controls: 0 for no effect and ±100 for the full control effect; nearly all actives have a fitted effect of over 60% in size
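Aggregate formation scored by laser-scanning cytometer (488 excitation, 500–530 emission) in lysed PC12 cells expressing Q103-GFP after 100 nM tebufenozide induction; library tested in dose series, with ATPLite reagent added in the multiplex.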
ALDH1A1 inh: inhibitors of human aldehyde dehydrogenase 1A1 | P00352 | Purified ALDH1A1, NADH fluorescence, propionaldehyde substrate | Potency, µM (top dose mostly 75.3 µM), for inactives: top-dose activity, negative = inhibition, actives largely listed as inhibitors | 220,000 tested, 7.3% active | AID 1030;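 also: potency is read from the fitted curve at half-maximal effect; plate controls were no enzyme wells and a reference inhibitor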
PNC assembly inh: perinucleolar compartment assembly inhibition. PC3M PTB-GFP, PNC prevalence imaging, 16 h; stronger effect = lower value. activity change (PNC), negative = inhibition, % at 10 µM. 140,000 tested, 3.1% active. AID 2417;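 active = readout at or below -70, meaning at least 70% loss of cells showing the perinucleolar compartment, a nuclear body marking cancer cells; inconclusive = readout between -30 and a set limit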;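 also: plate controls were DMSO wells for no effect and camptothecin positive control wells for full effect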
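Compounds are pinned in duplicate onto adhered PC3M cells stably expressing GFP-tagged PTB and incubated 16 h at 37 C. Cells are then fixed, nuclei stained with Hoechst, and PNC-positive cells counted.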
HTT cytoprotect: Huntington cell model cytoprotection by ATP luminescence; 230,000 tested, 0.14% active; Potency, µM (series often up to 56.4 µM), inactives show cytoprotection (ATP increase), usual class: activators; PC12 HTT-Q103 induced, cytoprotection, ATP luminescence, 40 h; AID 1471; active = well fitted curve in the direction sought with a large enough effect; inconclusive = small, poorly fitted or top-dose-only effect, or another doubt; inactive = no such curve, though single readings can be large; an effect the other way counts as inactive or inconclusive; also: potency is read from the fitted curve at half-maximal effect; % of control where 0% means no effect; nearly all actives have a fitted effect of over 45% in size
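Rat PC12, Q103 Htt exon1-GFP fusion, ecdysone promoter; tebufenozide inducer 100 nM final; compound titration; qHTS, 1500 cells/well; ATPlite luminescent read.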
Numbers without * were called inactive; u = inconclusive; x = no result given; [ ] = dose if it differs, or a comment. Unless noted, calls follow the shape of the dose curve; as a rule, active = well fitted inhibition curve with a large enough effect (not every such curve was filed as active); inconclusive = small, poorly fitted or top-dose-only effect, or another doubt; inactive = no such curve, though single readings can be large or run the other way.

SMILES | HPGD block | RGS12 GoLoco inh | HTT aggregate | ALDH1A1 inh | PNC assembly inh | HTT cytoprotect
CCOc1cc(/C=N/OC(C)=O)ccc1OCc1ccccc1 | x | 4% | 0%[9.22 µM] | u | x | 6%[10 µM]
c1ccc(N/N=C(\Cc2ncc[nH]2)c2ccccc2)cc1 | x | 20% | 10% | 7.1µM* | x | 1%
S=c1[nH]nc(COc2ccc3c(c2)OCO3)n1-c1ccccc1 | 25µM* | -1% | -19% | 14µM* | u | -8%
CC(C)c1ccc(NC(=S)Nc2ccc3[nH]c(=O)[nH]c3c2)cc1 | x | 7% | 25%[9.22 µM] | 40µM* | x | -1%[10 µM]
CC(=O)NCCc1nc2ccccc2n1CCc1ccccc1 | x | 12% | -9%[9.22 µM] | 3% | x | 6%[10 µM]
Cc1c(Cl)cccc1NC(=S)N=Nc1c(O)n(CN2CCOCC2)c2ccccc12 | -9% | 10% | -22% | u | u | x
Cc1ccc(C2CC(=O)Oc3c(C(C)C)ccc(C)c32)cc1 (centres undefined) | -1% | 1%[88.7 µM] | x | 5% | x | -18%
Fc1ccccc1-c1nc(-c2ccccc2)no1 | -20% | -2% | -21% | 1% | -100* | 0%[10 µM]
O=C(CCCc1nc2ccccc2s1)Nc1ccccc1 | x | 9% | -3% | -9% | x | -15%
Cc1cc(OCC(=O)N2CCCC2)cc(C)c1Cl | 11µM* | -35% | 2% | 26% | -21 | 10%
CCOC(=O)C1=C(C)NC(C)=C(C(=O)OCC)C1C(=O)OCC(=O)N1CCc2ccccc21 | -19% | 9% | 13% | 10% | -99* | -20%[10 µM]
COC(=O)c1ccc(NC(=O)CSC2=NCCN2)cc1 | -7% | 1% | 28% | -17% | 17 | 0%[10 µM]
Clc1ccc(CSc2ncn[nH]2)cc1 | -1% | 6% | -9% | 8% | -21 | -1%
CN(C)c1ccnc2sc(C(N)=O)c(N)c12 | -24% | -6% | 1.6µM* | u | 10 | 26%
CCSC1=N/C(=C\c2ccc(OC)cc2)C(=O)N1 | u | 19% | -10% | 9.5µM* | 53 | 17%[0.074 µM]
Cc1ccc(NC(=S)NCCC2=CCCCC2)cc1 | x | 11% | 13µM* | -7% | x | -84%
O=C(N/N=C/c1cccc(C(F)(F)F)c1)C1CCN(c2ncc(C(F)(F)F)cc2Cl)CC1 | -10% | 1% | -12% | 32% | 41 | 8%
COc1cc(C=O)ccc1OCc1ccc(Cl)nc1 | x | -5% | 18% | 5µM* | x | -18%
Cc1[nH]nc(SCC(=O)N2CCCC2)c1[N+](=O)[O-] | x | 3% | -8% | -14% | x | -47%
O=[N+]([O-])c1cc2c(c(CSc3nnc(Nc4ccccc4)s3)c1)OCOC2 | -20% | 7% | 8% | -1% | 34 | 22%
CCCSC1=N/C(=C\C=C\c2ccco2)C(=O)S1 | -28% | 26% | 19% | 28µM* | 14 | -1%
O=C(NNS(=O)(=O)c1cccc(Cl)c1)c1cc(-c2ccc(F)cc2)nc2ccccc12 | x | 4% | 13% | -12% | x | -1%[10 µM]
COC(=O)/C(=C/c1cccnc1)NC(=O)c1ccccc1 | 0% | 3% | -2% | 15% | u | 4%[10 µM]
S=C(Nc1ccccc1)Nc1ccc(Cl)cc1Cl | -27% | -1% | u | 7.9µM* | u | 20%[10 µM]
Cc1cccc(C(=O)NC2CCN(C(=O)N3CCOCC3)CC2)c1 | -1% | 7% | -8% | 3% | -18 | -8%
SMILES | HPGD block | RGS12 GoLoco inh | HTT aggregate | ALDH1A1 inh | PNC assembly inh | HTT cytoprotect
Cc1cc(NS(=O)(=O)c2ccc(NC(=S)NC(=O)c3ccncc3)cc2)no1 | x | -1% | 3%[9.22 µM] | x | x | -1%[10 µM]
COc1nc(-c2ccccc2)ccc1-c1noc(-c2ccco2)n1 | u | 3.5µM* | -19% | u | -2 | 29%[10 µM]
CCCC12CN3CC(C)(CN(C1)C3c1ccc3c(c1)OCO3)C2=O (centres undefined) | -6% | -4% | 4% | 2µM* | 1 | -12%
Cc1ccc(C)n1NC(=O)c1cccs1 | -12% | 4% | u | 10% | -117* | 1%
Cc1ccc(-c2csc3ncnc(OCC(=O)NC(=O)NCc4ccco4)c23)cc1 | u | 7% | -18% | u | -125* | -31%
CN(CCc1ccc(Cl)c(Cl)c1)C[C@@H](O)COc1ccc(NS(C)(=O)=O)cc1 | -2% | 4% | x | 0% | x | -40%[1.9 µM]
CC(=O)Nc1sc2c(c1C(c1ccc(Cl)cc1)N1CCOCC1)CCCC2 (centres undefined) | 3% | -4% | 14%[9.22 µM] | 0% | -106* | -39%
CCCN1CCN(C(=O)Cn2cnc3ccc(S(=O)(=O)N4CCC(C)CC4)cc3c2=O)CC1 | x | -5% | -7% | 10% | x | -23%
COc1cccc(Nc2ncc3nc(-c4ccc(F)cc4)c(=O)n(CCC#N)c3n2)c1 | -9% | -2% | x | 2% | x | 9%
COc1ccc(-n2c(Cc3cccn3C)nnc2SCC(=O)Nc2ccc(Cl)cc2)cc1 | -11% | 174% | -13% | 4µM* | u | -14%
c1ccc(C(c2ccccc2)N2CCN(Cc3nnnn3C3CCCC3)CC2)cc1 | -4% | 7% | u | 11µM* | -82* | -9%[10 µM]
Cc1ccc(S(=O)(=O)N(C)C)cc1NC(=O)c1cc(C(C)(C)C)nn1Cc1ccccc1 | x | 7% | 8%[9.22 µM] | 4.5µM* | x | -19%[10 µM]
CC(C)c1nnc(NC(=O)C2CCCCC2)s1 | -13% | 6% | -17% | -11% | -118* | 5%[10 µM]
CCCC(O)(CCN(C)C)c1ccc(OC)cc1 (centres undefined) | 5% | -2% | 4% | 10µM* | 20 | -3%
O=S(=O)(CC12C3C4C5C1C2C(Br)(C43)C51OCCO1)c1ccccc1 (centres undefined) | -6% | x | x | 11µM* | 5 | x
CCOc1cccc(C(=O)NC(=S)Nc2cccnc2)c1 | -12% | 0% | -7% | u | -3 | 35%[10 µM]
CCOC(=O)c1ccc(N=C2C(=S)N(c3ccc(C(=O)OCC)cc3)C(=N)N2/N=C/c2ccccc2)cc1 | 22µM* | 23% | 19% | 2µM* | -86* | 8%[10 µM]
COc1cc(/C=N/NC(=O)c2cccnc2)ccc1OS(=O)(=O)c1ccc(C)cc1 | -19% | 12% | 5% | 3.5µM* | 28 | 28%[10 µM]
CN(C)S(=O)(=O)c1ccc(NC(=O)c2ccc(Br)o2)cc1 | -9% | 5% | -3% | 1% | 21 | -6%[10 µM]
COCCn1c(SC(C)C(=O)Nc2ncc(Cl)cc2Cl)nc2ccccc21 (centres undefined) | -3% | 5% | 1% | -1% | -103* | 25%
Cc1cc(C)nc(NS(=O)(=O)c2ccc(NC(=O)c3ccc(S(=O)(=O)N4CC(C)OC(C)C4)cc3)cc2)n1 (centres undefined) | -13% | 0% | -1% | -4% | -9 | -18%[10 µM]
O=C(C1CCN(C2CC(=O)N(Cc3ccccc3)C2=O)CC1)N1CCCCCC1 (centres undefined) | u | -11% | 15% | 11µM* | -1 | 12%
COc1ccc(S(=O)(=O)NCc2ccccc2)cc1 | -15% | -16% | 7% | u | u | -6%
C=CCn1c(-c2ccc(Cl)cc2)c[nH]c1=S | 11µM* | 5% | 6%[9.22 µM] | 1.4µM* | -7 | -9%[10 µM]
Cc1cc([N+](=O)[O-])nn1CCCC(=O)N1CCN(c2ccc(F)cc2)CC1 | -5% | 0% | 11% | u | -119* | 8%[10 µM]
